Experimental data as given in the supplement of paper PMC13380429.

test system: Vero E6 infected with SARS-CoV-2; assay: SARS-CoV-2 infection rate relative to infected DMSO; higher = more infection, active = 60 or less; conditions: 24 h

| SMILES | SARS-CoV-2 infection rate |
| --- | --- |
| CCO[C@H]1O[C@@H]2O[C@@]3(C)CC[C@H]4[C@H](C)CC[C@@H]([C@H]1C)[C@@]24OO3 [artemotil] (10 µM) | 113% (inactive) |
| CC(=O)Nc1ccc(NC(=S)NC(=O)c2ccc(C(C)(C)C)cc2)cc1 [tenovin-1] (10 µM) | 109% (inactive) |
| C=C[C@H]1CN2CC[C@H]1C[C@H]2[C@H](O)c1ccnc2ccccc12 [cinchonidine] (10 µM) | 112% (inactive) |
| OCc1cc([C@@H](O)CNCCCCCCOCCOCc2c(Cl)cccc2Cl)ccc1O [vilanterol] (10 µM) | 111% (inactive) |
| COc1cccc(NC(=O)/C=C/c2ccc(Cl)cc2)c1 (10 µM) | 99.5% (inactive) |
| C=CCc1ccc(O)c(-c2ccc(O)c(CC=C)c2)c1 [honokiol] (10 µM) | 80.5% (inactive) |
| COc1cc(NS(=O)(=O)c2ccc(N)cc2)nc(OC)n1 [sulphadimethoxine] (10 µM) | 103% (inactive) |
| O=C(c1ccc(F)cc1)C1CCN(CCn2c(=O)[nH]c3ccccc3c2=O)CC1 [ketanserin] (10 µM) | 106% (inactive) |
| CC(=O)O[C@H]1C(=O)[C@@]2(C)[C@H]([C@H](OC(=O)c3ccccc3)[C@]3(O)C[C@H](OC(=O)[C@H](O)[C@@H](NC(=O)c4ccccc4)c4ccccc4)C(C)=C1C3(C)C)[C@]1(OC(C)=O)CO[C@@H]1C[C@@H]2O [paclitaxel] (10 µM) | 108% (inactive) |
| CC[C@H]1OC(=O)C[C@@H](O)[C@H](C)[C@@H](O[C@@H]2O[C@H](C)[C@@H](O[C@H]3C[C@@](C)(O)[C@@H](O)[C@H](C)O3)[C@H](N(C)C)[C@H]2O)[C@@H](CC=O)C[C@@H](C)C(=O)/C=C/C(C)=C/[C@@H]1CO[C@@H]1O[C@H](C)[C@@H](O)[C@@H](OC)[C@H]1OC (0.833333 µM) | 81% (inactive) |
| COc1ccc(CN(CCN(C)C)c2ncccn2)cc1 [thonzylamine] (10 µM) | 110% (inactive) |
| C=C(C)[C@@H]1CC=C(CO)CC1 [perillyl-alcohol] (10 µM) | 100% (inactive) |
| CC(C)Oc1ccc(-c2nc(-c3cccc4c3CC[C@H]4NCCC(=O)O)no2)cc1C#N (10 µM) | 96.5% (inactive) |
| CC(C)(C)c1ccc2cc(C#N)c(C#N)cc2c1 (10 µM) | 105% (inactive) |
| C[N+](C)(C)CC#CCN1CCCC1=O [oxotremorine-M] (10 µM) | 89.5% (inactive) |
| Cc1ccc(-c2ncc[nH]2)cc1NC(=O)c1ccc(OCc2ccccn2)cc1 (10 µM) | 97% (inactive) |
| Cc1onc(-c2ccccc2)c1-c1ccc(S(N)(=O)=O)cc1 [valdecoxib] (10 µM) | 98.5% (inactive) |
| CC(C)n1nccc1-c1ncccc1COc1cccc(O)c1C=O [voxelotor] (10 µM) | 102% (inactive) |
| CO[C@H]1C[C@@H]2CC[C@@H](C)[C@@](O)(O2)C(=O)C(=O)N2CCCC[C@H]2C(=O)O[C@H]([C@H](C)C[C@@H]2CC[C@H](n3cnnn3)[C@H](OC)C2)CC(=O)[C@H](C)/C=C(\C)[C@@H](O)[C@@H](OC)C(=O)[C@H](C)C[C@H](C)/C=C/C=C/C=C/1C [zotarolimus] (0.833333 µM) | 119% (inactive) |
| C[C@@]1(O)[C@H](O)[C@@H](CO)O[C@H]1n1ccc(N)nc1=O (10 µM) | 103% (inactive) |

| SMILES | SARS-CoV-2 infection rate |
| --- | --- |
| O=C(O)c1cc2cccc([N+](=O)[O-])c2[nH]1 (10 µM) | 100% (inactive) |
| CN(C)Cc1c(C(=O)NCCOc2ccc(C(=O)NO)cc2)oc2ccccc12 (10 µM) | 96.5% (inactive) |
| COc1ccc(CNCc2cccc3ccccc23)cc1 (10 µM) | 105% (inactive) |
| Cc1cc(N2CCOCC2)ccc1Nc1nc(NC2CCCCC2)c2nc[nH]c2n1 (10 µM) | 90.5% (inactive) |
| COc1cc(C(=O)NC2CCCNC2)cc(OC)c1OC (stereo not given) [troxipide] (10 µM) | 120% (inactive) |
| NS(=O)(=O)OC[C@@H]1C[C@@H](n2ccc3c(N[C@H]4CCc5ccccc54)ncnc32)C[C@@H]1O [pevonedistat] (0.833333 µM) | 110% (inactive) |
| CS(=O)(=O)c1cccc(CNc2nc(Nc3ccc4c(c3)CCC(=O)N4)ncc2C(F)(F)F)c1 (0.833333 µM) | 114% (inactive) |
| CC(=O)c1ccc2c(c1)N(CCCN1CCC(CCO)CC1)c1ccccc1S2 [piperacetazine] (10 µM) | 75% (inactive) |
| C[S+]([O-])CCCCN=C=S (stereo not given) [sulforaphane] (10 µM) | 6.5% (active) |
| COc1c(C)c2c(c(O)c1C/C=C(\C)CCC(=O)OCCN1CCOCC1)C(=O)OC2 [mycophenolate-mofetil] (10 µM) | 108% (inactive) |
| CCC[C@@H]1C[C@@H](C(=O)N[C@@H]([C@H]2O[C@H](SC)[C@H](O)[C@@H](O)[C@H]2O)[C@@H](C)O)N(C)C1 [lincomycin] (10 µM) | 105% (inactive) |
| CCOC(=O)C1=C(C)NC(C)=C(C(=O)OCC)C1c1ccccc1/C=C/C(=O)OC(C)(C)C [lacidipine] (10 µM) | 106% (inactive) |
| Oc1ccc(-c2nc(-c3ccc(F)cc3)c(-c3ccncc3)[nH]2)cc1 (10 µM) | 71% (inactive) |
| CCn1c(=O)[nH]c2ccccc21 (10 µM) | 92.5% (inactive) |
| OCCCNc1cc(-c2ccnc(Nc3cccc(Cl)c3)n2)ccn1 (10 µM) | 98% (inactive) |
| OC[C@H]1NCC[C@@H](O)[C@@H]1O [fagomine] (10 µM) | 105% (inactive) |
| O=C(NCCCNc1nc(Nc2cccc(NC(=O)N3CCCC3)c2)ncc1I)c1cccs1 (0.833333 µM) | 118% (inactive) |
| Cn1c(COP(=O)(NCCBr)NCCBr)cnc1[N+](=O)[O-] (10 µM) | 106% (inactive) |
| CCc1c(C(=O)NCCc2ccc(N3CCCCC3)cc2)[nH]c2ccc(Cl)cc12 (10 µM) | 124% (inactive) |
| Oc1ccc(C(O)CNCCCCCCNCC(O)c2ccc(O)c(O)c2)cc1O (stereo not given) [hexoprenaline] (10 µM) | 116% (inactive) |
